The panel holds about 83,000 compounds, 20% with a hit somewhere; the sample as a whole holds those more often.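 Each cell line was grown in a 96-well plate and treated with one concentration of compound for 48 hours. Values below 10 were considered active.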 Unmarked numbers belong to inactive results. Active and inactive are the calls of the source.
Tested on: U251 CNS
Assay: NCI-60 one-dose screen, 48 h (100 = growth as untreated, 0 = no growth, -100 = all killed)
Conditions: 10 µM unless noted

Point of comparison: COc1cccc(-n2cc(-c3nc(Cl)c4ccccc4n3)nn2)c1, growth 153%. Against it:
- CC1(C)OC2COC3(C(=O)O)OC(C)(C)OC3C2O1 (stereo not drawn) — lower, 102%
- Cc1ccc(Cn2c(-c3cccs3)nc3ccccc32)cc1 — lower, 85.5%
- COc1cc2c(cc1OC)C1(C)N(CC2)C(=O)OC1(C)C (stereo not drawn) — lower, 101%
- Cc1cc(-c2ccccc2)c(C)n1Cc1ccc(Cl)cc1 — lower, 25%
- CCN(Cc1ccccc1)c1ccc(SC#N)cc1 — lower, 81.5%
- O=C1Nc2ccc(Br)cc2C1=N/C=c1\[nH]c(=O)/c(=C/c2ccc(Cl)cc2)s1 — lower, 83.7%
- COc1ccc(-c2nc(-c3ccccc3)c(-c3ccccc3)n2C2CC2)cc1OC1CCCCC1 — lower, 43.9%
- CC(=O)Nc1ccc(S(=O)(=O)N2C(=O)CCC2C(=O)Nc2ccccc2)cc1 (stereo not drawn) — lower, 29.4%
- COc1cc(CNC(=O)CCSc2nc3ccccc3c(=O)n2Cc2cc(OC)c(OC)c(OC)c2)cc(OC)c1OC — lower, 38.3%
- O=C(CN1CCN(c2cc3c(cc2F)c(=O)c(C(=O)O)cn3C2CC2)CC1)Nc1ccc(C(=O)/C=C/c2ccccc2)cc1 — lower, 14.9%
- COc1ccc(/C=C/c2cc(N3CCOCC3)c3cc(F)c(F)cc3n2)cc1OC — lower, 23.5%
- CCNC(=O)C1CCCN1C(=O)C(CCCN=C(N)N)NC(=O)C(CC(C)C)NC(=O)C(CC(C)C)NC(=O)C(Cc1ccc(O)cc1)NC(=O)C(CO)NC(=O)C(Cc1c[nH]c2ccccc12)NC(=O)C(Cc1cnc[nH]1)NC(=O)C1CCC(=O)N1 (stereo not drawn) — lower, 94.8%
- Nc1c(C(=O)Nc2cccc(Cl)c2Cl)sc2nc3c(cc12)C(=O)CCC3 — lower, 120%
- COc1cc(C2C=C(C)N=C3SC(C)=NN32)cc(OC)c1OC (stereo not drawn) — lower, 100%
- c1cc(-c2ccc3c(c2)OCO3)n2nccc2n1 — lower, 95.8%
- Nc1c(C(=O)Nc2cccc([N+](=O)[O-])c2)sc2nc3c(cc12)C(O)CCC3 (stereo not drawn) — lower, 51.4%
- CCn1cc(C(=O)O)c(=O)c2cc(F)c(N3CCN(S(=O)(=O)c4ccc(Cl)cc4Cl)CC3)cc21 — lower, 12.1%
- CN1C(=O)[C@H]2c3c1cccc3[C@@]13NC(=O)O[C@H]1[C@H](CCC3(C)C)C2(C)C — lower, 103%
- CN1CCN(c2ccc3cc(-c4nc5ccccc5[nH]4)c(=O)oc3c2)CC1 — lower, 99.3%
- Cc1ccc(Cn2c(-c3nonc3N)nc3ccccc32)cc1 — lower, 77.5%
- COc1cc(-c2cc(/C=C3\CCCCC3=O)[nH]n2)cc(OC)c1OC — lower, 92.2%
- FC(F)(F)c1cccc(-n2nnc3cnc(Nc4ccc(N5CCCCC5)cc4)nc32)c1 — lower, 62.9%
- Cc1ccc(OCCn2c(C)nn(-c3ccc(Cl)cc3)c2=O)cc1 — lower, 101%
- COc1cc(Cn2c(SCC(=O)Nc3cc(OC)c(OC)c(OC)c3)nc3ccccc3c2=O)cc(OC)c1OC — lower, 52.6%
- c1ccc(CCn2nnc3c(Nc4ccc(N5CCOCC5)cc4)ncnc32)cc1 — lower, 93.3%
- CCCC1OC(c2ccc(C(C)C)cc2)OCC1CC (stereo not drawn) — lower, 95.7%
- Oc1ccc(N=Cc2ccccc2)cc1 — lower, 96.1%
- COc1cccc(NC(=O)c2sc3nc4c(cc3c2N)CCCC4)c1 — lower, 19.8%
- Cn1cc(C=O)c2ccccc21 — lower, 98.5%
- O=C1CCCCN1CCCCC#Cc1ccccc1C#Cc1ccc([N+](=O)[O-])cc1 — lower, 28%
- O=C(c1ccncc1)N1N=C(c2ccc(Cl)cc2)CC1c1c[nH]c2ccccc12 (stereo not drawn) — lower, 93.4%
- Cc1cc2c(c(=O)o1)C(c1ccc(OC(=O)N3CCOCC3)cc1)C(C#N)=C(N)O2 (stereo not drawn) — lower, 100%

For CC(C)N(Cc1ccc(CN(C(=O)CCl)C(C)C)cc1)C(=O)CCl, the growth was -41% (active).
In the case of Nc1c(C(=O)Nc2cccc(C(F)(F)F)c2)sc2nc3c(cc12)CCCCCC3, the growth is reported as -18.4% (active).
With O=Nc1c(-c2c(O)[nH]c3ccc([N+](=O)[O-])cc23)[nH]c2ccc(O)cc12 the growth was 0.602% (active).
In the case of CCc1cccc(C)c1NC(=O)c1sc2nc3c(cc2c1N)C(=O)CCC3, the growth is reported as 2.81% (active).
In the case of CN1CCN(CCCOc2ccc3nc(Nc4ccc(C(F)(F)F)c(Cl)c4)ccc3c2)CC1, the growth is reported as -62.3% (active).
